SMILES strings stand for the structures. Among all 310,000 compounds or so, about 14,000 (4.5%) showed an effect of 50% or more. Effects have a minus sign here. Shown is part of a subset that was picked to be rich in strong results.
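Note: peak tail current of the secondary pulse compared with the same well before compound.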

Sequence of human ether-à-go-go-related gene (hERG) potassium channel (Q12809 whole entry, looked up): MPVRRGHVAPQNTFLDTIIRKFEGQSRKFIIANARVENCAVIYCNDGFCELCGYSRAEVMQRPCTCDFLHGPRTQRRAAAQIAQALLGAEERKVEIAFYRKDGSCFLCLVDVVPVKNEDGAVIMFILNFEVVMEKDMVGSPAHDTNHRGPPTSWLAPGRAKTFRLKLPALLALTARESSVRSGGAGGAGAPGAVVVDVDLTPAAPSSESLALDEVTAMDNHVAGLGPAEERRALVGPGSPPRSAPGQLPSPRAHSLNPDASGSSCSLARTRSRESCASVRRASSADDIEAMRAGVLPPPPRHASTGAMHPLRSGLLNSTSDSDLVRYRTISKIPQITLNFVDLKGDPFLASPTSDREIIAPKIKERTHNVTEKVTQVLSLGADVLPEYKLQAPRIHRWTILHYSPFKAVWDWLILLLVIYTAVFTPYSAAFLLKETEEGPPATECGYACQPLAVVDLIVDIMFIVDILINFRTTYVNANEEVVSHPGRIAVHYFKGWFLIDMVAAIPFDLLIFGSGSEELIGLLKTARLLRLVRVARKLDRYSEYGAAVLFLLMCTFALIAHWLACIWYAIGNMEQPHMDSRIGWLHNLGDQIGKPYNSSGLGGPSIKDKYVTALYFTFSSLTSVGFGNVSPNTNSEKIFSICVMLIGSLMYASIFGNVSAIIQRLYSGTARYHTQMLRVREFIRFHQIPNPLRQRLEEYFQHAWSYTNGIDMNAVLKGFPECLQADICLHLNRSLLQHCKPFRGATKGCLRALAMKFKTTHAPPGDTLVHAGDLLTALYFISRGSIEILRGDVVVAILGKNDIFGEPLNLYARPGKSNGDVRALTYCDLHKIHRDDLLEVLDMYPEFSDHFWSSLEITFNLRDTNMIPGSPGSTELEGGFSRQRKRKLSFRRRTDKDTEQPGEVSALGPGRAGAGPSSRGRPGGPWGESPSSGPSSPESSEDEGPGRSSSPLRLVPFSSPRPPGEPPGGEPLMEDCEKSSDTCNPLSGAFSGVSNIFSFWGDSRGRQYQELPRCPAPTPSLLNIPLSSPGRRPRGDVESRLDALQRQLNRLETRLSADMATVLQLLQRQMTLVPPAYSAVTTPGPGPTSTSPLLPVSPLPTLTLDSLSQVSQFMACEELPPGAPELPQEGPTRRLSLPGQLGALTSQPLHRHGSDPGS

This test concerns the target human ether-à-go-go-related gene (hERG) potassium channel (human, UniProt Q12809). As to the kind of experiment: primary screen, population patch clamp on CHO cells stably expressing hERG; higher = less effect of the substance.
As for `CC1CCC(C(C)C)C(OC(=O)CSc2nc(N)cc(=O)[nH]2)C1` (stereo not drawn), the “hERG current change (%, negative = inhibition) at 10uM” value was found to be 12.7%. In the case of `CN(C)C(=O)c1noc2cc([N+](=O)[O-])ccc12`, the “hERG current change (%, negative = inhibition) at 10uM” value turned out to be -12%. Regarding `Cn1c(CN2CCCC2)nc2cc(NC(=O)c3ccco3)ccc21`, the “hERG current change (%, negative = inhibition) at 10uM” value is reported as 7.42%.

Consider `O=C(/C=C/c1ccc2c(c1)OCO2)Nc1nc(-c2ccc(F)cc2F)cs1`, for which the “hERG current change (%, negative = inhibition) at 10uM” value was 9.08%. The result for `CN(CCOc1ccccc1)C(=O)C1CCC(=O)N(CCN2CCOCC2)C1` (stereo not drawn) reads 16.5%; that for `Cc1ccc(OCc2nnc(SCC(=O)Nc3ccc4c(c3)OCCO4)n2Cc2ccco2)cc1`, 6.31%; that for `O=C(COC(=O)CCc1nc2ccccc2n1-c1ccccc1)Nc1ccc(N2CCCCC2)cc1`, 2.85%. The result for `COc1ccc(OC)c(S(=O)(=O)N(C)CC(=O)Nc2ccccc2OC)c1` reads -20.2%; that for `COc1ccc(C(=O)NC2CC2)cc1OC1CCN(Cc2ccc(F)cc2)CC1`, -81.8%; that for `CC(C)c1ccc(N2C(=NC(=O)C3CCCO3)SC3CS(=O)(=O)CC32)cc1` (stereo not drawn), -9.87%. Consider `Cc1cccc(NC(=O)[C@H](Cc2ccccc2)NC(=O)[C@@H]2Cc3ccccc3CN2)c1`, for which the “hERG current change (%, negative = inhibition) at 10uM” value is -0.0161%.

Take `Cc1ncc(CN2CCC(N3CCC(C(=O)N4CCCC4)CC3)CC2)s1`: the “hERG current change (%, negative = inhibition) at 10uM” value is listed as -18.1%.

For the compound `COc1ccc(-c2oc3ccc(N4CCOCC4)cc3c2C#CC2(O)CCCCC2)cc1`, the “hERG current change (%, negative = inhibition) at 10uM” value worked out at 17.3%.

For `CCCn1c2ccccc2c2nnc(SCC(=O)Nc3cc(C)on3)nc21`, the “hERG current change (%, negative = inhibition) at 10uM” value came to -0.11%.

Turning to `CC1(/[N+]([O-])=C\c2ccccc2F)CCCCC1=O` (stereo not drawn), the “hERG current change (%, negative = inhibition) at 10uM” value is 8.53%.

For `Cc1cnc(C(=O)OCC(=O)Nc2c(Cl)cc(Cl)cc2Cl)cn1`, the “hERG current change (%, negative = inhibition) at 10uM” value is reported as 12.7%. The result for `COC(=O)c1ccc(C[n+]2ccccc2)cc1.[Br-]` reads 17.3%; that for `COc1ccc(CSc2nnnn2C)cc1F`, -6.74%; that for `COCC(C)NC(=O)C(C)Oc1ccccc1` (stereo not drawn), 12%.

Regarding `CC(=O)Nc1ccc(OCC(O)CNC2CCCC2)cc1.Cl` (stereo not drawn), the “hERG current change (%, negative = inhibition) at 10uM” value is reported as 6.24%. The result for `Cc1cc(Cl)ccc1OCC(=O)N1CCCCC1` reads -0.846%; that for `COc1cccc(N2CCN(CC(=O)NCc3ccccc3)CC2)c1`, -5.53%; that for `COc1cccc(CNC(=O)CSc2nc3ccc(C)cc3[nH]2)c1`, 6.22%. In the case of `COc1ccc(C(CNC(=O)c2cccc(N(C)C)c2)N2CCCC2)cc1` (stereo not drawn) it was -28.3%; in that of `Cc1cccc(NC(=O)CCc2c(C)nn(-c3ccc(N4CCOCC4)nn3)c2C)c1`, 3.98%. The result for `Cc1ccc(C(=O)N(C)Cc2ccccc2)cc1S(=O)(=O)N1CCOCC1` reads -12.8%; that for `COc1cc(/C=C/CN2CCN(CCC(C)C)C(CCO)C2)ccc1O` (stereo not drawn), 23%; that for `C(=N\Nc1nc(Nc2ccccc2)nc(Nc2ccccc2)n1)/c1cccnc1`, -4.87%.

Regarding `COc1ccccc1NS(=O)(=O)c1cc(-c2cnc(C3CC3)o2)ccc1C`, the “hERG current change (%, negative = inhibition) at 10uM” value is 3.37%. With `Fc1ccc(NC(=S)NCCc2ccc(Cl)cc2)cc1`, the “hERG current change (%, negative = inhibition) at 10uM” value was 1.47%.

As to `COc1ccccc1C(=O)NC(CCSC)C(=O)N1CCN(C/C=C/c2ccccc2)CC1` (stereo not drawn), the “hERG current change (%, negative = inhibition) at 10uM” value is reported as -109%.

Regarding `O=C(N/N=C/c1ccc(O)cc1)NC12CC3CC(CC(C3)C1)C2`, the “hERG current change (%, negative = inhibition) at 10uM” value was -55.7%. For `Cc1ccc(S(=O)(=O)N(Cc2cccnc2)Cc2cc3ccccc3[nH]c2=O)cc1`, the “hERG current change (%, negative = inhibition) at 10uM” value is given as -19.5%. For the compound `COc1ccc(N2CCN(CCNC(=O)Nc3cc(Cl)ccc3Cl)CC2)cc1`, the “hERG current change (%, negative = inhibition) at 10uM” value is recorded as 15.6%. The result for `COc1ccc(C(CNC(=O)c2cccc(NS(=O)(=O)c3ccc(C)c(F)c3)c2)N2CCCC2)cc1` (stereo not drawn) reads -64%. The result for `COCCN(C(=O)CSc1nnc(-c2ccccc2C)n1C)c1c(N)n(Cc2ccccc2)c(=O)[nH]c1=O` reads 38.4%; that for `COc1ccc(NC(=O)c2cc([N+](=O)[O-])ccc2N2CCNCC2)cc1`, -44.5%; that for `CCOC(=O)c1cc(-c2ccccc2)nn1CC1CC(c2cccnc2)=NO1` (stereo not drawn), 3.47%. Take `COc1ccc(-c2nn(C)c(=O)c3ccccc23)cc1CNC(=O)C1CCCCC1`: the “hERG current change (%, negative = inhibition) at 10uM” value is reported as -56.3%. In the case of `COc1ccc(Br)cc1/C(C)=N/NC1=NCCN1.Cl` it was -26.7%. In the case of `O=C(Nc1cc(Sc2ccccn2)cc([N+](=O)[O-])c1)c1ccc(Cl)cc1` it was 11.6%; in that of `COC(=O)c1ccccc1NC(=O)CN1CCN(C(=O)c2ccco2)CC1`, -51.6%. As to `COCC(=O)Nc1nnc(SCC(=O)N2C(C)CCCC2C)s1` (stereo not drawn), the “hERG current change (%, negative = inhibition) at 10uM” value came out at 15.2%. For the compound `O=C(CSCc1cccc(CSCC(=O)Nc2ccccc2)n1)Nc1ccccc1`, the “hERG current change (%, negative = inhibition) at 10uM” value was -67%. Consider `COC(=O)c1ccc(OCC(O)CN2CCOCC2)cc1` (stereo not drawn), for which the “hERG current change (%, negative = inhibition) at 10uM” value stood at 15%.

As to `COc1ccc(OCC(=O)NCC(c2ccc(OC)cc2)N2CCCCC2)cc1` (stereo not drawn), the “hERG current change (%, negative = inhibition) at 10uM” value is given as -33.1%. With `Cl.OC(COc1ccc(Br)cc1)CN1CCC(Cc2ccccc2)CC1` (stereo not drawn), the “hERG current change (%, negative = inhibition) at 10uM” value was -85.9%. The result for `CCc1ccc(S(=O)(=O)Nc2cc3c(cc2N2CCCCC2)n(C)c(=O)c(=O)n3C)cc1` reads -85.6%; that for `COc1ccccc1N1CCN(C(=O)c2cc(=O)c3cc(C)cc(C)c3o2)CC1`, -27.3%; that for `COc1ccccc1C(CNC(=O)c1cccc(S(=O)(=O)Nc2ccc(C)cc2)c1)N(C)C` (stereo not drawn), -8.39%. In the case of `O=C(CSc1nc2ccccc2c(=O)n1-c1ccccc1Cl)NC1CCS(=O)(=O)C1` (stereo not drawn) it was 6.55%.

With `Nc1c(Cl)ncnc1NCCc1ccc(O)cc1`, the “hERG current change (%, negative = inhibition) at 10uM” value is reported as 9.93%. The result for `COc1ccc(CCC(=O)NCCS(=O)(=O)N2CCN(c3ccc(F)cc3)CC2)cc1` reads -58.8%; that for `O=C1N=C(N2CCOCC2)S/C1=C\c1ccc(OS(=O)(=O)c2ccccc2)cc1`, -49.8%.

The values above are taken from paper PMC4336329 (PLoS ONE, 2015).
